Screens as filed in PubChem.
In the library only some 3% were active in any assay of this set; here they are far more common.
Arbovirus anti = blocks arbovirus infection | actives 0.37% (n = 200,000) | AID 1251 | inhibition, % at 10 µM | arbovirus infection cell-based antiviral screen; in the data active means inhibition above about 30%
14-3-3 Bad inh = disrupts binding of bovine 14-3-3 zeta to phospho-Bad peptide | P63103 | TR-FRET 14-3-3zeta/Dy647-pBad peptide displacement, 1 h | inhibition, % at 21.7 µM | AID 781 | actives 0.71% (n = 220,000);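 active means inhibition above about 70%, limit read from the data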;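 further: 0% = full 14-3-3 plus peptide FRET controls and 100% = background without 14-3-3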
Target sequence (P63103 whole entry, looked up): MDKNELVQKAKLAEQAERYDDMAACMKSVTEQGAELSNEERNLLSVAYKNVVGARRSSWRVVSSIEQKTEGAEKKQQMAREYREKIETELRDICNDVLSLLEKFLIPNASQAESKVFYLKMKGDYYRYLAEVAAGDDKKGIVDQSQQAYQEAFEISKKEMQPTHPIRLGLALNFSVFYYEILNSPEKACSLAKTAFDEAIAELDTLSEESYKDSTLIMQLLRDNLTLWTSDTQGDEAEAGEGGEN
Mcl1 Noxa PPI = disrupts binding of human Mcl-1 to Noxa peptide; AID 1022; inhibition, % at 21.7 µM; actives 1.5% (n = 220,000); TR-FRET Mcl-1/Noxa peptide binding, 2 h;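 active means compounds that cut the protein-peptide binding signal by more than 50% relative to plate controls in a single-dose test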;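 further: His-tagged Mcl-1 with rhodamine Noxa BH3 peptide and terbium anti-His antibody; 0% = Mcl-1 plus Noxa peptide wells and 100% = peptide-only wells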
Target sequence (Q07820 whole entry, looked up): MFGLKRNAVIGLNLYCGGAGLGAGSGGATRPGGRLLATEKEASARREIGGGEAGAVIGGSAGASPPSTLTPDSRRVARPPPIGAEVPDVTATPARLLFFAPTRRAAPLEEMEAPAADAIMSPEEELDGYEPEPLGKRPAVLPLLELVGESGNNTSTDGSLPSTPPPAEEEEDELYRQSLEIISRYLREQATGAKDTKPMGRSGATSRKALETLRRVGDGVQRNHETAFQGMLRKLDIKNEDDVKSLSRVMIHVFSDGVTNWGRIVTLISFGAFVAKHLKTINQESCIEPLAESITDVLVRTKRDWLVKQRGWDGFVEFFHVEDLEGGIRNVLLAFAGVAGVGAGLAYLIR
Mcl1-Bid inh = disrupts binding of human Mcl-1 to Bid peptide; inhibition, % at 21.7 µM; Q07820; actives 0.97% (n = 220,000); AID 1021; TR-FRET Mcl-1/Bid-Dy647 peptide binding, 1536-well;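 active means compounds that cut the binding signal by more than half at the single screening dose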;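 further: His-tagged Mcl-1 with europium anti-His antibody binding Bid BH3 peptide; 0% = Mcl-1 plus peptide wells and 100% = peptide-only wells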
Mcl-1 Bim block = disrupts Bim peptide binding to human Mcl-1. Q07820. actives 0.1% (n = 190,000). Bead-based flow cytometry, Bim peptide-Mcl-1 binding. inhibition, % at 10 µM. AID 1009; in the data active means inhibition above about 40%;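 further: 0% = no compound tracer wells and 100% = peptide blocker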
Numbers without * were called inactive; . = no result given; [ ] = dose if it differs, or a comment.

SMILES | Arbovirus anti | 14-3-3 Bad inh | Mcl1 Noxa PPI | Mcl1-Bid inh | Mcl-1 Bim block
COc1ccc(CN2C(=O)Cc3c2nc(N)c2c(N)nc(N4CCCCC4)c(C#N)c32)cc1 | -7.8 | -8.2 | 58.0* | -14.0 | 0.0
O=C(CS(=O)CC(=O)N(c1ccccc1)C(C(=O)NC1CCCCC1)c1ccco1)Nc1ccc(F)cc1 (centres undefined) | 8.4 | -16.1 | 13.2 | -32.1 | 1.0
Cn1c(CSc2nc3ccccc3s2)nnc1SCC(=O)NCc1cccnc1 | 3.5 | -10.6 | -16.0 | 94.3* | 1.0
COC(=O)C1=C(C(=O)OC)C(c2ccc(OC)c(OC)c2)c2sc(=O)[nH]c2S1 (centres undefined) | -2.8 | -12.8 | 7.5 | -25.4 | 2.0
Cc1ccccc1N/C(SCc1cccc(Br)c1)=C(/C#N)C(N)=O | 0.3 | 71.3*[fluorescence artefact?] | 15.7 | 11.5 | -11.0
CCCc1nnc(SCC(=O)N2CCOCC2)n1C | 3.7 | 3.3 | -17.6 | -9.9 | 0.0
Cc1ccc(-c2nn(-c3ccccc3)cc2/C=C2\SC(=S)N(CC(=O)O)C2=O)cc1 | . | 10.6 | 88.1* | 35.5 | .
Cc1nc2sc(C(c3ccccc3)N3CCN(c4ccccc4F)CC3)c(O)n2n1 (centres undefined) | 2.0 | 12.4 | -9.8 | -11.9 | 0.0
O=C(CNC(=O)c1cccs1)NCCN1CCC(Cc2ccccc2)CC1 | -9.4 | -0.5 | 0.9 | -0.7 | -3.0
CCN(CC)c1ccc(/C=C2/C(=O)c3ccc(C(=O)O)cc3C2=O)cc1 | 0.2 | -10.5 | 58.1* | -91.6 | .
CCn1c2ccccc2c2cc(/C=N/NC(=O)c3cc(O)cc(O)c3)ccc21 | -12.8 | 7.1 | 63.5* | -13.2 | -2.0
FC(F)(F)C1=CC(c2ccccc2)=NCCN1 | 5.5 | 4.6 | 88.5* | -24.1 | -2.0
Cc1ccc(O)c(C(=O)c2cnc3c(c2)c(-c2ccc(F)cc2)c(C#N)c(=O)n3C)c1 | 4.0 | -6.1 | 19.5 | 4.3 | -2.0
NS(=O)(=O)c1ccc(N/N=C/c2ccc(O)c(O)c2O)c([N+](=O)[O-])c1 | . | 89.0* | 37.4 | 95.4* | .
CC(=O)Nc1ccc(S(=O)(=O)Nc2ccc(C)c([N+](=O)[O-])c2)cc1 | 7.5 | -19.8 | 16.7 | -8.7 | 1.0
CCCCCCn1c(=O)c(-c2ccccc2)c(O)c2ccccc21 | 54.0* | 1.3 | 17.2 | 7.6 | -3.0
COc1ccc(OC)c(/C=N\NC(=O)CC(=O)NCCc2ccccc2)c1 | 31.4* | 11.6 | -3.3 | -0.8 | 0.0
CCC(C(=O)NC1CCCC1)N(C(=O)Cn1nnc(-c2ccc(C)o2)n1)c1cnc2ccccc2c1 (centres undefined) | -5.2 | 77.6* | 18.6 | -37.1 | -1.0
COc1ccc(O)c(/C=N/NC(=O)c2cc(=O)[nH]c3ccccc23)c1 | . | -9.3 | -32.8 | -93.3 | .
Cc1ccc(NCc2ccco2)cc1C | -5.5 | 71.0* | 14.9 | 8.7 | -2.0
CCCCN=C1NN=C(c2cc3ccccc3o2)CS1 | -11.5 | -8.1 | 70.2* | -45.4 | -1.0
Cc1cc(C)cc(OCC(=O)N/N=C/c2ccccn2)c1 | . | -7.0 | -12.8 | -48.5 | .
CCOC(=O)/C(C#N)=C/c1cc2ccccc2nc1N1CCOCC1 | -4.1 | -12.8 | 10.5 | -44.0 | -3.0
CN(C)c1ccc(C(=O)/C=C/c2ccccc2)cc1 | 3.2 | -11.6 | 2.2 | -23.8 | 0.0
CCOC(=O)N1CCC(=NNC(=O)c2ccccc2F)CC1 | 0.8 | 3.0 | 8.6 | -31.3 | -19.0
SMILES | Arbovirus anti | 14-3-3 Bad inh | Mcl1 Noxa PPI | Mcl1-Bid inh | Mcl-1 Bim block
CCc1nnc(NS(=O)(=O)c2ccc(NC(=O)c3cc4ccccc4oc3=O)cc2)s1 | 13.4 | -0.6 | 64.3* | 7.5 | -7.0
CCC1(C)Cc2c(sc3nnn(CC(=O)Nc4ccccc4C)c(=O)c23)CO1 (centres undefined) | 13.7 | -5.1 | 53.5* | 18.6 | 0.0
O=C(Nc1c(-c2cccs2)nc2ccccn12)c1ccccc1F | 2.5 | 2.3 | 9.4 | -11.7 | 0.0
CC(C)CCNC(=O)NC(=O)COC(=O)/C=C/c1cnc2ccccc2n1 | -0.9 | -11.0 | -0.6 | -12.6 | -3.0
COC(=O)c1ccc(CNC(=O)COC(=O)c2ccc(N(C)C)cc2)cc1 | -1.3 | -13.2 | -1.7 | -59.1 | 0.0
Cc1ccccc1OCC(=O)N/N=C/c1ccccn1 | -10.8 | 2.0 | -0.7 | -13.8 | 64.0*
CCCCC1C(=O)N(c2ccccc2)N(c2ccccc2)C1=O | -5.8 | -2.7 | 26.4 | 56.1* | 5.0
Nc1ccc(-c2nc3cc([N+](=O)[O-])ccc3o2)cc1 | . | 0.1 | 79.7* | 12.8 | .
CCOC(=O)C1CCCN(S(=O)(=O)c2ccc(S(=O)(=O)N(CC)CC)cc2)C1 (centres undefined) | 13.7 | 6.8 | 12.0 | -10.2 | 0.0
CC(C)c1ccc(NC(=O)Cn2cccc2C2=NC(c3ccccc3)CO2)cc1 (centres undefined) | -4.3 | 18.7 | -2.8 | -9.7 | -1.0
CC(C)(C)c1ccc(C(=O)Nc2ccc(CN3CCS(=O)(=O)CC3)cc2)cc1 | . | -0.9 | 8.9 | -7.0 | .
CN1CCN(c2ncnc3c2[nH]c2ccc(F)cc23)CC1 | 17.2 | 1.2 | 37.0 | -9.9 | -5.0
CC(C)C(c1nnnn1Cc1ccco1)N1CCN(C2CCCC2)CC1 (centres undefined) | 5.4 | 42.7 | 17.3 | -8.0 | 1.0
CCOC(=O)C1(C(=O)OCC)C(c2ccccc2)CC(O)N1C(C)=O (centres undefined) | -0.9 | 91.7* | -7.5 | -17.3 | -3.0
O=C(NNc1c2ccccc2nc2ccccc12)c1cccc(O)c1 | 1.4 | -17.1 | 45.6 | -39.0 | -10.0
Cc1noc2ncnc(SCc3ccc(C(F)(F)F)cc3)c12 | . | 2.9 | 10.6 | 69.4* | .
CN(/N=C\c1ccc(O)c(O)c1)c1nc(-c2ccccc2)cc(-c2ccccc2)n1 | -33.3 | -4.5 | 72.5* | 22.5 | 0.0
COC(=O)/C(=C/c1cn(C)c2ccccc12)[N+](=O)[O-] | -1.4 | 12.4 | 22.3 | -10.4 | -2.0
Cc1cnc(C(=O)NCC(c2ccccc2)c2ccccc2)cn1 | -5.5 | -2.0 | -7.6 | -4.2 | -1.0
CC1CCN(C(=S)c2cn(Cc3ccccc3F)c3ccccc23)CC1 | -4.8 | -11.4 | 0.2 | -125.2 | 0.0
CCC(=O)Nc1ccccc1C(=O)OCc1ccc(C(=O)c2ccccc2)cc1 | -5.7 | -2.7 | -8.7 | -28.6 | -3.0
COc1ccc(C(=O)/C=C(\N)C(F)(F)F)c(O)c1 | 10.6 | -1.7 | 69.0* | 15.8 | 0.0
CCOC(=O)c1c(-c2ccc(-c3ccccc3)cc2)csc1NC(=O)C1C2CCC(O2)C1C(=O)O (centres undefined) | -2.4 | 9.9 | 56.4* | 24.8 | -6.0
O=C(Oc1ccc(Nc2ncnc3ccccc23)cc1)c1cccnc1 | -17.4 | 82.0* | 43.8 | 72.7* | -2.0
CCOC(=O)C1CCN(c2nc(C)cc(C)c2C#N)CC1 | -1.6 | 3.2 | 24.5 | -1.3 | -3.0
CCOC(=O)Cc1c(C)nc(SC)[nH]c1=O | -0.7 | -10.6 | -21.2 | -30.6 | 2.0
Cc1ccc(S(=O)(=O)N2C(=O)/C(=C3\SC(=S)NC3=O)c3ccccc32)cc1 | . | 3.9 | 70.4* | -65.5 | .
CC(C)(O[C@@H]1O[C@H](CO)[C@@H](O)[C@H](O)[C@H]1O)[C@H]1Cc2cc3ccc(=O)oc3cc2O1 | 30.4* | 1.5 | 23.1 | -11.1 | 0.0
O=C(O)CCC(=O)N1N=C(c2ccco2)CC1c1cccs1 (centres undefined) | 3.9 | 7.5 | -8.0 | -58.6 | -16.0
